Data on 18 compounds can be found in PubChem BioAssay (NCI).

Test systems include T-47D breast; MDA-MB-435 melanoma; SW-620 colon; MCF7 breast; HCT-116 colon; HCC-2998 colon; KM12 colon; BT-549 breast.
Test in all cases: NCI-60 one-dose screen, 48 h (100 = growth as untreated, 0 = no growth, -100 = all killed)
Common to all, as to settings: 10 µM

Compounds without any hit were thinned out: in the full panel of roughly 83,000, 20% have a hit.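 In brief: 96-well plates, 48 h treatment, single concentration, percent growth endpoint.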 A number with no mark means an inactive call. Active and inactive are the calls of the source. The calls were made as follows: active = growth percent below 10; inactive = the rest.

With `CCOS(=O)(=O)c1c(C(C)C)cc(C(C)C)cc1C(C)C`, the growth in the assay on T-47D breast is 115%; in the assay on MDA-MB-435 melanoma, 99.1%; in the assay with SW-620 colon it was 98.3%; in the assay with MCF7 breast, 91.4%; in the assay on HCT-116 colon it was 104%; in the assay with HCC-2998 colon, 99.1%. The growth in the assay with KM12 colon is 104%.

`O=C(CCl)Oc1ccc(OC(=O)CCl)cc1`: the growth is 46.9% in the assay on BT-549 breast; 85.3% with MDA-MB-435 melanoma; 89.8% in the assay on SW-620 colon; 77.9% with MCF7 breast; 94.5% with HCT-116 colon; 109% in the assay on HCC-2998 colon. Besides, the growth in the assay with KM12 colon is 83.7%.

As to `CC(=O)OC1C=CC(OC(C)=O)O1` (centres undefined), the growth in the assay on T-47D breast is 88.1%; in the assay with MDA-MB-435 melanoma it was 96%; in the assay on SW-620 colon, 82%; with MCF7 breast, 87.9%; in the assay on HCT-116 colon, 84.3%; in the assay on HCC-2998 colon, 103%. Moreover, the growth in the assay with KM12 colon is 101%.

For `CCN(CC)CCCC(C)N=C(C1=C(C(=NC(C)CCCN(CC)CC)c2cccc(OC)c2)C(=O)NC1=O)c1cccc(OC)c1` (centres undefined), the growth in the assay with T-47D breast was -37.3% (active); with MDA-MB-435 melanoma, -91.1% (active); in the assay with SW-620 colon, -9.07% (active); in the assay with MCF7 breast, -29.8% (active); in the assay with HCT-116 colon, -19% (active); with HCC-2998 colon, -69.9% (active). In addition, in the assay on KM12 colon, the growth is 2.43% (active).

With `C=CCSC(CC)(CC)C(=O)NC`, the growth in the assay on T-47D breast was 102%; with MDA-MB-435 melanoma it was 109%; with SW-620 colon, 103%; in the assay with MCF7 breast, 94.6%; with HCT-116 colon, 94%; in the assay on HCC-2998 colon, 102%. Also, the growth in the assay with KM12 colon is 104%.

For `S=C1N(c2ccccc2)CN(C2CCCCC2)CN1c1ccccc1`, the growth in the assay with T-47D breast is 94.3%; with SW-620 colon, 104%; with MCF7 breast it was 88.7%; with HCT-116 colon, 102%; with HCC-2998 colon, 102%; in the assay on KM12 colon, 110%.

As for `CN(C)CCN(Cc1ccccc1)c1ccc2ccccc2n1`, the growth is 86.3% in the assay with T-47D breast; 94.4% in the assay on MDA-MB-435 melanoma; 91.8% in the assay with SW-620 colon; 86.7% with MCF7 breast; 90.4% with HCT-116 colon; 97.5% with HCC-2998 colon. The growth in the assay on KM12 colon is 101%.

As for `CN(C)CCCOc1ccccc1NC1=C(Cl)C(=O)C(Nc2ccccc2OCCCN(C)C)=C(Cl)C1=O`, the growth in the assay with T-47D breast was -37% (active); in the assay with MDA-MB-435 melanoma, -76.2% (active); in the assay with SW-620 colon, -46.8% (active); in the assay with MCF7 breast, -52.7% (active); in the assay on HCT-116 colon, -82.5% (active); in the assay on HCC-2998 colon it was -87% (active). The growth with KM12 colon was -34.2% (active).

Regarding `N#CCc1csc(Cc2ccccc2)n1`, the growth in the assay with T-47D breast is 103%; with MDA-MB-435 melanoma, 111%; in the assay with SW-620 colon, 103%; in the assay on MCF7 breast, 90.1%; with HCT-116 colon it was 106%; in the assay on KM12 colon it was 101%.

Take `COc1nc2c(c(=O)n1C)CN(c1ccccc1)C(=O)C(C)N2` (centres undefined): the growth in the assay on T-47D breast was 95.5%; in the assay with MDA-MB-435 melanoma, 103%; in the assay with SW-620 colon, 99.9%; with MCF7 breast, 94.5%; in the assay on HCT-116 colon, 95.4%; in the assay on HCC-2998 colon it was 94.5%. Further, in the assay on KM12 colon, the growth is 105%.

Turning to `Cc1ccc(C(C)C)c(O)c1NC(=O)OC(C)C`, the growth in the assay with BT-549 breast is 96.1%; with MDA-MB-435 melanoma, 106%; in the assay with SW-620 colon, 103%; with MCF7 breast, 92.7%; in the assay on HCT-116 colon, 91.9%; with HCC-2998 colon it was 89.5%. The growth with KM12 colon was 100%.

Consider `NNC(=O)Oc1c(Cl)cc(Cl)cc1[N+](=O)[O-]`, for which the growth in the assay with T-47D breast was 98.5%; in the assay on MDA-MB-435 melanoma it was 107%; with SW-620 colon, 105%; in the assay with MCF7 breast, 87.9%; in the assay with HCT-116 colon it was 102%; in the assay on HCC-2998 colon, 103%. In addition, the growth in the assay with KM12 colon is 106%.

Turning to `COc1cc2c(cc1OC)C(C(CCCCCC(CCC(C)C)C1NCCc3cc(OC)c(OC)cc31)CCC(C)C)NCC2` (centres undefined), the growth with T-47D breast is -85.2% (active); in the assay on SW-620 colon, -83.8% (active); in the assay on MCF7 breast, -92.7% (active); in the assay with HCC-2998 colon, -94.2% (active); in the assay with KM12 colon, -97% (active).

For the compound `COc1cc(C2CC(c3ccc4c(c3)OCO4)=NN2c2ccccc2)cc(OC)c1OC` (centres undefined), the growth is 71.9% with BT-549 breast; 30.7% with MDA-MB-435 melanoma; 89.4% with SW-620 colon; 87.4% in the assay with MCF7 breast; 83.2% in the assay on HCC-2998 colon.

As to `Clc1ccc(Cc2ccncc2)cc1`, the growth in the assay with BT-549 breast was 99.9%; in the assay with MDA-MB-435 melanoma, 112%; in the assay on SW-620 colon, 105%; in the assay on MCF7 breast, 97.5%; with HCT-116 colon it was 101%; with HCC-2998 colon, 95.6%. The growth in the assay on KM12 colon was 102%.

As to `COc1ccc(C2CC(c3cc(OC)c(OC)c(OC)c3)=NN2)cc1` (centres undefined), the growth was 51.7% with T-47D breast; 19.9% in the assay with MDA-MB-435 melanoma; 48% with SW-620 colon; 10.2% in the assay with MCF7 breast; 53.3% in the assay on HCT-116 colon; 79.3% in the assay with HCC-2998 colon. Moreover, the growth in the assay with KM12 colon is 15.1%.

For `COc1ccccc1N1CCCSC1=Nc1ccccc1`, the growth is 107% in the assay on T-47D breast; 103% in the assay with MDA-MB-435 melanoma; 103% with SW-620 colon; 98.6% in the assay with MCF7 breast; 79.2% with HCT-116 colon; 108% in the assay with HCC-2998 colon. Also, in the assay on KM12 colon, the growth was 91.7%.

As for `CCN(CC)CCOc1cccc2c1C(=O)c1cccc(OCCN(CC)CC)c1C2=O`, the growth is 92.2% in the assay on T-47D breast; 32.5% with MDA-MB-435 melanoma; 20.8% in the assay with SW-620 colon; 9.16% (active) in the assay with MCF7 breast; 7.44% (active) in the assay with HCT-116 colon; 33.9% with KM12 colon.
